The whole screen tested about 2,400 compounds, of which about 360 (15%) were called active.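 Rule for the calls: active = viability falls under 70% at one or more tested concentrations, taken as toxicity; inactive = viability stays over 70% at every dose.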 A selection follows. Results with a measured potency or affinity are listed apart.

This experiment can be described thus: viability loss in HeLa cells – cytotoxicity control for MgcRacGAP inhibitor project, dose response (AID 624300). As to conditions: CellTiter-Glo luminescence, 24 h; series mostly up to 100 µM. On the technique in general: In ATP-based viability assays light output follows the ATP content of the culture.
Take `Nc1cc(Cc2ccccc2)ccc1O`: the call was inactive.
Next, `N#Cc1ccc(OCC(=O)Nc2ccc(N3CCCC3)cc2)cc1`: “inactive”; `O=C(Nc1ccc(N2CCCCC2)cc1)c1ccccc1`: “inactive”; `COc1cc(N=Nc2ccc(C(=O)N(C)C)cc2)c(C)cc1N`: “inactive”.
To `N#CC1(Nc2ccc3c4c(cccc24)CC3)CCCCC1` belongs “inactive”; to `Cc1cnc(NC(=O)C(C)N2CCN(C)CC2)s1` (stereo unspecified), “inactive”.
Next, `O=C(Nc1ccccc1Cl)Oc1ccc(-c2ccccc2)cc1`: “inactive”.
Turning to `Cc1cc(NC(=O)CN2CCC(C)CC2)no1`, the compound was called inactive.
With `COc1ccccc1NS(=O)(=O)c1ccc(C)c(C(=O)N2CCN(c3ccc(O)cc3)CC2)c1`, the compound was called inactive.
Next, `Cc1ccc(C2C=NN(c3ccccc3)C2=O)cc1` (stereo unspecified): “inactive”.
Next, `C=CCn1c(=O)/c(=C/c2ccc(O)cc2)s/c1=C(/C#N)c1nnc2n1CCCCC2`: “inactive”.
To `COc1ccc(NC2CCCN(C(=O)CCc3scnc3C)C2)cc1` (stereo unspecified) belongs “inactive”.
Take `COc1cc(N)c2ncccc2c1OC`: the outcome was inactive.
To `COc1cc(N)c2ncccc2c1SC` belongs “inactive”; to `COc1ccccc1N1CCN(/N=C/c2ccc(O)cc2O)CC1`, “inactive”.
On to `COc1ccc(CN2CCN(Cc3ccc(Br)cc3)CC2)c(OC)c1OC`, for which the outcome was inactive.
Regarding `COc1ccc(Br)cc1CNc1ccc(O)cc1`, the result was inactive.
To `COc1ccc(Br)cc1CN(C)CC(=O)NCCc1ccccc1` belongs “inactive”.
Next, `COc1ccc(CNCc2cccc(OC)c2OC)cc1Br`: “inactive”; `Oc1ccc(/C=N/NC(=S)NCc2ccco2)cc1`: “inactive”.
To `CCN(CC)c1ccc(/C=N/N2CCOCC2)cc1` belongs “inactive”; to `CCNc1nc(NCC)nc(N/N=C/c2ccc(O)c(O)c2)n1`, “inactive”; to `COc1ccc(NC(=O)NS(=O)(=O)c2ccc(C)cc2)cc1OC`, “inactive”.
With `CCc1nnc(N/N=C/c2cc(Br)c(O)cc2O)n1N`, the call was inactive.
Regarding `COc1cc(/C=C/C(=O)OCC(=O)NCc2ccc(F)cc2)ccc1O`, the result was inactive.
With `CCN(CC)c1ccc(Nc2nc(-c3cccnc3)cs2)cc1`, the outcome was inactive.
Next, `CCN(CC)c1ccc(NC(=O)c2ccc(Br)o2)cc1`: “inactive”; `COc1ccc(N2CCC(CNC(=O)Nc3ccc(C)c(C)c3)C2)cc1` (stereo unspecified): “inactive”.
On to `COc1cc(C(=O)N/N=C/c2ccc(OC)c(CN3CCN(c4ccc(F)cc4)CC3)c2)ccc1O`, for which the result was inactive.
To `CC1=CC(c2ccccc2)NC(=S)N1` (stereo unspecified) belongs “inactive”; to `COc1ccc(NC(=O)C(C)N2CCN(C)CC2)cc1` (stereo unspecified), “inactive”; to `COc1cc2c(cc1N)-c1ccc(N)cc1C2`, “inactive”.
Next, `COc1ccc(NC2CCCN(C(=O)c3csc(C(C)C)n3)C2)cc1` (stereo unspecified): “inactive”; `CCOc1cc(/C=N/NC(=O)c2ccc(=O)n(C)c2)ccc1O`: “inactive”.
Next, `O=C(CNC(=O)c1ccncc1)N/N=C/c1ccc(O)cc1O`: “inactive”.
Turning to `COc1cc(/C=N/NC(=O)C2=NNC(=O)C2C)ccc1O` (stereo unspecified), the outcome was inactive.
To `COc1cc(/C=N/NC(=O)c2nonc2C)ccc1O` belongs “inactive”.
Turning to `Cc1nonc1C(=O)N/N=C/c1ccc(O)cc1`, the result was inactive.
Next, `COc1cc(/C=N/NC(=O)Cc2nnc(NC(=O)c3ccccc3)s2)ccc1O`: “inactive”; `CC(=O)Nc1ccc(S(=O)(=O)Nc2ccc(Nc3ccccc3)cc2)cc1`: “inactive”.
As to `CCn1c(C)nc2cc(C(=O)N/N=C/c3ccc(O)cc3)ccc21`, the outcome was inactive.
In the case of `Cc1nn2cc(-c3ccc(N)cc3)nc2s1`, the call was inactive.
Turning to `COc1cc(/C(C)=N/NC(=O)Cc2c(C)[nH][nH]c2=O)ccc1O`, the call was inactive.
Consider `C=CCn1c(CNc2ccc(C)cc2)nnc1SCC(=O)N/N=C/c1ccc(O)cc1O`, for which the compound was called inactive.
To `CC(C)Cn1c(-c2ccc(Br)o2)n[nH]c1=S` belongs “inactive”; to `CCN(CC)CCNCC(=O)Nc1ccc(Oc2ccccc2)cc1`, “inactive”.
Next, `CCC(=O)c1ccccc1OCCN1CCN(CC)CC1`: “inactive”; `CN(C)c1ccc(Cc2ccc(N(C)C)cc2)cc1`: “inactive”; `O=C1c2c([N+](=O)[O-])cc([N+](=O)[O-])cc2S(=O)N1Cc1ccccc1` (stereo unspecified): “inactive”.
To `COc1cc(/C=C/C(=O)OCC(=O)Nc2cccc(F)c2)ccc1O` belongs “inactive”; to `O=[S@]1Oc2ccccc2-c2ccccc21`, “inactive”.

The values are drawn from PubChem BioAssay AID624300 (Southern Research Specialized Biocontainment Screening …, 2012).
